The campaign covered roughly 200,000 compounds. About 18,000 (9%) were called active. For the sample, actives were picked, then their nearest neighbours and some compounds at random. A number with no mark means an inactive call. Cut-off read from the data, not from the text of the source: active = inhibition above about 50%; inactive = the rest.

As a reminder, the inhibition is the change of the read-out against control, counted positive when it falls.

This assay can be described thus: antileishmanial activity against promastigotes – primary screen (AID 1063).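 Note: promastigotes grown with compound for 44 hours at 28 °C.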 Particulars: Leishmania major promastigotes, resazurin fluorescence viability; at 10 µM; active compounds read high. On the technique in general: The colour change of resazurin is a common sign of viable cells or microbes.
Consider `CCN(CC(=O)Nc1ccc(Cl)c(S(=O)(=O)N(C)C)c1)Cc1nc2ccccc2c(=O)[nH]1`, for which the inhibition was -6.29%. Then `N#Cc1c(-c2ccc(Cl)cc2)c2c([nH]c1=S)CCCC2`, with -2.73%.

For the compound `COc1ccccc1NC(=O)CCCc1c[nH]c2ccccc12`, the inhibition was -1.94%. The value for `CCOc1ccccc1Oc1cn[nH]c1-c1ccc(OC)cc1O` was 50.6% (active); that for `Cc1ccc2c(c1)C(O)(CC(=O)c1cccc(-n3cccc3)c1)C(=O)N2` (centres undefined) was 0.06%; that for `Cc1ccc(C)c(NC(CC(=O)c2ccccc2)C(=O)OCC(=O)c2cccs2)c1` (centres undefined) was 17.1%. The value for `O=C(OCC(=O)N1CCOCC1)c1ccc(N2CCOCC2)c([N+](=O)[O-])c1` was 0.36%; that for `COc1ccc(CC(NC(C)=O)C(=O)NC2CCN(C(=O)c3ccc(OC)c(OC)c3)CC2)cc1OC` (centres undefined) was -4.66%. The value for `Cc1ccc(NC(=O)OCCNC(=O)c2ccncc2)cc1` was 0.55%; that for `CC(C)(C)c1ccc(C(=O)CSc2ncn[nH]2)cc1` was -1.37%. For `O=C(Nc1cccn(Cc2ccccc2Cl)c1=O)NC1CCCCC1`, the inhibition was 17.9%. Regarding `CCCCOc1ccc(CSC(=N)N)cc1[N+](=O)[O-]`, the inhibition was 100% (active). Then `Cc1nn(-c2ccccc2)c(-n2cccc2)c1C(=O)O`, with -0.36%; and `COc1cccc(NC(=O)Cn2c3ccccc3c3nc4n(c(=O)c32)CCS4)c1`, with 1.79%. The value for `O=C(NNC1=C(C(=O)C(F)(F)F)CCC1)c1ccncc1` was -0.87%; that for `Cc1nc([N+](=O)[O-])nn1C12CC3CC(CC(Br)(C3)C1)C2` was 98.2% (active). The value for `CCOC(=O)c1oc2c(CN3CCN(CCO)CC3)c(O)c(CC)cc2c(=O)c1-c1nc2ccccc2s1` was -5.26%; that for `CN1C=CC=C/C1=C1\SC(=S)N(Cc2ccccc2)C1=O` was -0.34%.

Turning to `O=C(NC1CC1)C1CCCN(C(=O)NC2CCCCC2)C1` (centres undefined), the inhibition was 1.82%.

Take `CC(=O)C1C(c2cccc(Oc3ccccc3)c2)NC(=O)NC1(O)C(F)(F)F` (centres undefined): the inhibition was -1.39%. In the case of `Cc1ccc2[nH]c(C)c(CCNC(=O)NC3CCCCC3)c2c1`, the inhibition was 5.48%. The value for `O=C(CSc1nc2ccccc2o1)N1c2ccccc2Sc2ccc(Cl)cc21` was 71.7% (active); that for `CCCNS(=O)(=O)c1ccc(CCC(=O)N2CCCC2)cc1` was 1%; that for `COc1ccccc1CCNC(=O)CSc1nnc2ccc(-c3cccnc3)nn12` was 1.51%. The value for `NC(=O)N1CCc2ccccc21` was -6.03%. The value for `CCn1c(COc2ccc(OC)cc2)nnc1SCC(=O)Nc1cc(OC)ccc1OC` was 60.8% (active); that for `Cc1ccccc1NC(=O)Cn1c(=O)n(CC2CCCO2)c(=O)c2ccccc21` (centres undefined) was -7.76%.

Consider `CC(Oc1cccc(NC(=O)c2cccs2)c1)C(=O)c1ccccc1` (centres undefined), for which the inhibition is 16.5%. The value for `O=C(NCCN1CCN(Cc2ccccc2)CC1)c1cc2c(=O)[nH]c3ccccc3c2s1` was 101% (active); that for `COc1ccc(Cl)cc1N(CC(=O)N/N=C/c1ccc(OCC(N)=O)cc1)S(C)(=O)=O` was 30.9%; that for `Cc1nnc(NC(=O)/C=C/c2ccco2)s1` was 21.5%. The value for `COc1ccc(-c2ccc(CNCCCN3CCOCC3)o2)cc1Cl` was 40%; that for `C=CCn1c(COc2ccc(F)cc2)nnc1SCC(=O)Nc1cccc(S(N)(=O)=O)c1` was 1.1%. The value for `CCN(CCCNC(=O)CSc1cc(=O)n(C)c2cc(Cl)ccc12)Cc1ccccc1` was 20.1%; that for `COc1cc(/C=N/N=C(\N)c2nonc2N)cc(OC)c1OC` was 13.2%; that for `Cc1ccccc1-c1n[nH]c(=S)n1C` was -18.2%.

Consider `CN(C)C(=O)N1CCNCC1`, for which the inhibition is -4.41%.

As for `CCc1nnc(NC(=O)CSc2nc3ccccc3c(=O)n2CCCOC)s1`, the inhibition was 11.7%. Then `COc1ccc(C(=O)C2CCCN(C(=O)c3cc4nc(C)cc(C)n4n3)C2)cc1F` (centres undefined), with 57.3% (active); and `N/C(=N\OC(=O)Cc1ccccc1[N+](=O)[O-])c1ccc(Br)cc1`, with 10.7%. In the case of `C/C(=N\Nc1nc(N2CCOCC2)nc(N2CCOCC2)n1)c1ccc([N+](=O)[O-])cc1`, the inhibition was 7.51%. Then `O=C(CSCc1ccc(Cl)cc1)N1CCN(Cc2ccc3c(c2)OCO3)CC1`, with 90.7% (active); and `CCCCNC(=O)CCn1c(=S)[nH]c2cc3c(cc2c1=O)OCO3`, with -1.74%. `CCOC(=O)c1c(C)nc(-c2ccccc2)nc1NC(=O)C(C)C`: the inhibition was 14.1%.

For the compound `O=C(/C=C/c1ccc(Cl)cc1)Nc1ccc(Br)cn1`, the inhibition was 0.77%. Then `CC(C)c1nc(N2CCOCC2)c(C#N)c2c1COC(C)(C)C2`, with 4.48%; and `CC(C)Cn1c(N2CCN(C(=O)/C=C/c3ccccc3)CC2)nc2ccccc21`, with 5.8%; and `c1ccc(Nc2nc(N3CCOCC3)c3ccccc3n2)cc1`, with 79.3% (active). The value for `CC12CN(NC(=O)c3ccc(Cl)cc3)C3(C#N)CC1CCC23C` (centres undefined) was 7.74%. Consider `O=C(CN1CCSCC1)N/N=C/c1ccc(Cl)cc1`, for which the inhibition was 7.06%.

As for `Cc1cccc(C2=N/C(=C/c3cccs3)C(=O)O2)c1`, the inhibition is 1.4%.

Consider `CCOc1ccc(NC(=O)CC2C(=O)N(c3ccccc3)C(=O)N2CCOC)cc1` (centres undefined), for which the inhibition was -1.57%.

In the case of `Cc1c(C(=O)O)nnn1-c1nonc1N`, the inhibition is -0.68%. Then `c1ccc(Cc2cc[n+](Cc3ccccc3)cc2)cc1`, with 52% (active). Then `CN1CCN(CCCNC(=O)c2cc3c(=O)oc4ccccc4c3s2)CC1`, with 0.79%; and `Cc1cc(C)cc(C(=O)NC2C(=O)N3C(C(=O)O)=C(CSc4nnc(C)s4)CSC23)c1` (centres undefined), with -0.22%. The value for `Cc1ccc(-c2cc(C(F)(F)F)n3ncc(C(=O)N4CCCCC4c4cccnc4)c3n2)cc1` (centres undefined) was 89.6% (active); that for `Cc1ccc(CN2CCC(N3CCC(C(=O)NCC4CCCO4)CC3)CC2)o1` (centres undefined) was -6.4%. For the compound `CC(Oc1ccccc1)C(=O)NN1Cc2ccccc2C1=N` (centres undefined), the inhibition is -3.38%.

For the origin of these results see PubChem BioAssay AID1063 (University of Pittsburgh Molecular Library Screening Center, 2008).
